Reference: PubChem BioAssay (NCATS)
Inconclusive results are not listed. A number with no mark means an inactive call. Calls of active or inactive are those of the source. The call rests on the fitted dose curve; in most records, active means well fitted inhibition curve with a large enough effect; inconclusive means small, poorly fitted or top-dose-only effect; inactive means flat fitted curve, though single readings scatter.
On the % scale 0 is the no-effect control and ±100 the full control effect; potency means the concentration at half of the fitted maximal effect.

These compounds were tested on CRL-7250 (assay: Cytotoxic Profiling of Annotated Libraries Using Quantitative High-Throughput Screening (AID 1296008; further: nearly all actives have a fitted effect of over 60% in size)). Details: Five cell lines viability, CellTiter-Glo ATP luminescence, 48-72 h; max response: stronger effect = lower value.
In short: (§1)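 Compounds were pin-transferred onto cells and incubated 48 or 72 hr at 37 degree Celsius, 95% humidity. CellTiter-Glo was added, plates sat 10 min at room temperature, then ATP-coupled luminescence was imaged as the viability read-out.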
For `Cn1ncc(Cl)c1-c1cc(C(=O)N[C@H](CN)Cc2ccc(F)c(F)c2)sc1Cl`, the max response was -4.08%. In the case of `CC(C)C[C@@H]1NC(=O)[C@@H](Cc2ccccc2)NC(=O)C(CCCCCC(=O)C2CO2)NC(=O)[C@@H]2CCCCN2C1=O` (stereo not given in full), the Potency is reported as 3.55 µM (active). For `OC1C=C2C3CN(Cc4cc5c(cc43)OCO5)C2CC1O` (stereo not given), the Potency was 8.2 µM (active). With `COC(=O)CC1OC(C)C2=C(O)c3c(O)cccc3C(=O)C23OC13` (stereo not given) the Potency was 4.04 µM (active). For `C=CC(=O)Nc1ccc2ncnc(Nc3cccc(Br)c3)c2c1`, the Potency was 5.8 µM (active). With `COc1cc(CCC2=NN=C(NC(=O)c3ccc(N4C[C@@H](C)N[C@@H](C)C4)cc3)C2)cc(OC)c1` the Potency was 10.3 µM (active). For `CC#CC(=O)Nc1ccc2ncnc(Nc3cccc(Br)c3)c2c1`, the Potency was 6.51 µM (active).

The compounds below were run on HEK293 in the same assay as above. Details: Five cell lines viability, CellTiter-Glo ATP luminescence, 48-72 h; max response: stronger effect = lower value.
In short: as §1
For `C=C1C(=O)O[C@@H]2C[C@H](C)[C@@H]3CC(=O)C(C)=C3C[C@H]12`, the Potency was 8.2 µM (active). In the case of `C=C1C(=O)O[C@H]2/C=C(/C)[C@@H](OC(C)=O)C/C=C(\C)C[C@@H](OC(=O)/C(=C/C)COC(=O)/C(=C/C)CO)[C@@H]12`, the Potency is reported as 3.17 µM (active). With `Fc1ccc2[nH]ccc2c1-c1nc(N2CCOCC2)c2sc(CN3CCN(CC4CC4)CC3)cc2n1` the Potency was 18.4 µM (active). For `C[C@@H](N[C@H]1CCCC[C@@H]1NC(=O)c1ccc(Cl)cc1)c1cccc2ccccc12`, the Potency was 20.6 µM (active). `N#Cc1ccc(Nc2nc(-c3ccc(O)cc3O)cs2)cc1C(F)(F)F` was tested, and the Potency was 3.26 µM (active). `CC(C)S(=O)(=O)NC[C@H](C)c1ccc(-c2ccc(CCNS(C)(=O)=O)cc2)cc1` was tested, and the Potency was 5.8 µM (active). For `Cn1c(=O)c2c(ncn2Cc2ccc(C(C)(C)C)cc2)n(C)c1=O`, the Potency was 1.64 µM (active). `COC1CC(=O)C23C(=O)NC(Cc4c[nH]c5ccccc45)C2C(C)C2(C)OC2C3/C=C/CC(C)CC1O` (stereo not given) was tested, and the Potency was 7.09 µM (active). `COC1CC/C=C(\C)C(=O)Nc2cc(O)cc(c2)CC(C)CC(OC)C(O)C(C)/C=C(\C)C1OC(N)=O` (stereo not given) was tested, and the Potency was 2.52 µM (active). In the case of `C=C1C(=O)OC2/C=C(\COC(C)=O)CC/C=C(\C=O)CC(OC(=O)CC(C)C)C12` (stereo not given), the Potency is reported as 2.82 µM (active). In the case of `O=C1C(Cc2ccc(O)cc2)N2C(=O)CCN(C(=O)NCc3ccccc3)C2CN1Cc1cccc2ccccc12` (stereo not given), the Potency is reported as 4.11 µM (active). In the case of `CC(O)C(C)n1ncn(-c2ccc(N3CCN(c4ccc(OCC5COC(Cn6cncn6)(c6ccc(Cl)cc6Cl)O5)cc4)CC3)cc2)c1=O` (stereo not given), the Potency is reported as 16.4 µM (active). With `C=C1CC[C@@H]2[C@](C)(CO)[C@H](O)CC[C@@]2(C)[C@@H]1C/C=C1/C(=O)OCC1O` (stereo not given in full) the Potency was 7.31 µM (active). In the case of `CCC(C)CC(=O)OC1C(=O)C(CO)=CC(O)C1C(C)C` (stereo not given), the Potency is reported as 8.2 µM (active). With `CC(C)=CCCC1(C)/C=C/C(OC(=O)C=C(C)C)C(C)(O)/C=C/C(=O)/C(CO)=C\C1` (stereo not given) the Potency was 2.52 µM (active). In the case of `C=C1C(=O)O[C@@H]2[C@H]3C(C)=CC(=O)C3=C(C)CC[C@@H]12`, the Potency is reported as 2.06 µM (active). In the case of `COc1cc2c(cc1OC(C)C)[C@H](c1ccc(Cl)cc1)N(c1ccc(N(C)CC3CCC(N4CCN(C)C(=O)C4)CC3)cc1)C(=O)C2` (stereo not given in full), the max response is reported as -97.2%. Work on `CCCCNc1ncc(-c2ccc(CN3CCOCC3)cn2)c(NC2CCC(O)CC2)n1` (stereo not given) yielded a max response of -11.5%. `C[C@@H]1O[C@@H](O[C@H]2[C@H](OC(=O)[C@]34CCC(C)(C)C[C@H]3C3=CCC5[C@@]6(C)C[C@H](O)[C@H](O[C@@H]7O[C@H](CO)[C@@H](O)[C@H](O)[C@H]7O)[C@](CO)(C(=O)O)C6CC[C@@]5(C)[C@]3(C)C[C@H]4O)OC[C@H](O)[C@@H]2O)[C@H](O)[C@H](O)[C@H]1O[C@@H]1OC[C@@H](O)[C@H](O[C@@H]2OC[C@](O)(CO)[C@H]2O)[C@H]1O` (stereo not given in full) was tested, and the Potency was 0.692 µM (active). In the case of `CCn1c2ccccc2c2cc(Nc3ccnc(NCCCN4CCOCC4)n3)ccc21`, the Potency is reported as 9.2 µM (active). In the case of `CN(C)CCOC(C)(c1ccccc1)c1ccc(Cl)cc1` (stereo not given), the Potency is reported as 20.6 µM (active). For `CC(C)n1cnc2c(-c3cnc(N)nc3)nc(N3CCOCC3)nc21`, the Potency was 1.78 µM (active). With `COc1ccc(-c2cc3onc(-c4ccncc4)c3c(=O)n2C)cc1` the Potency was 1.3 µM (active). In the case of `Cc1csc2c(N[C@@H](C)CN3CCN(S(=O)(=O)c4ccc(Cl)c(Cl)c4)CC3)ncnc12`, the Potency is reported as 0.366 µM (active). With `Cc1nnc(C[C@@H]2C=C(c3ccc(Cl)cc3)c3ccccc3-n3c(C)nnc32)o1` the Potency was 1.16 µM (active). `COc1cc(S(C)(=O)=O)ccc1Nc1nc2ccc(-c3ccc(NC(=O)[C@H](C)c4ccc(F)cc4)cc3)cn2n1` was tested, and the Potency was 0.331 µM (active). With `Nc1nc(NC2CC2)cc(-c2cccc(Cl)c2Cl)n1` the Potency was 18.4 µM (active). In the case of `O=C(NCCCc1ccccc1)c1cccc(-c2cc(O)c3ncccc3c2)c1`, the Potency is reported as 20.6 µM (active). `COCC(=O)NC/C=C/c1ccc2ncnc(Nc3ccc(Oc4ccc(C)nc4)c(C)c3)c2c1` was tested, and the Potency was 14.6 µM (active). For `O=C1Nc2nc(-c3c(O)cccc3OCC3CC3)cc([C@@H]3CCCNC3)c2CO1`, the Potency was 20.6 µM (active). For `CC(C)S(=O)(=O)Nc1ccc(F)c(C(=O)c2c[nH]c3ncc(-c4cccnc4)cc23)c1F`, the Potency was 14.6 µM (active). In the case of `Cn1ncc(Cl)c1-c1cc(C(=O)N[C@H](CN)Cc2ccc(F)c(F)c2)sc1Cl`, the Potency is reported as 1.3 µM (active). In the case of `CC(C)C[C@@H]1NC(=O)[C@@H](Cc2ccccc2)NC(=O)C(CCCCCC(=O)C2CO2)NC(=O)[C@@H]2CCCCN2C1=O` (stereo not given in full), the Potency is reported as 2.82 µM (active). In the case of `OC1C=C2C3CN(Cc4cc5c(cc43)OCO5)C2CC1O` (stereo not given), the Potency is reported as 6.51 µM (active). With `COC(=O)CC1OC(C)C2=C(O)c3c(O)cccc3C(=O)C23OC13` (stereo not given) the Potency was 2.86 µM (active). In the case of `C=CC(=O)Nc1ccc2ncnc(Nc3cccc(Br)c3)c2c1`, the Potency is reported as 20.6 µM (active). `COc1cc(CCC2=NN=C(NC(=O)c3ccc(N4C[C@@H](C)N[C@@H](C)C4)cc3)C2)cc(OC)c1` was tested, and the Potency was 18.4 µM (active). For `CC#CC(=O)Nc1ccc2ncnc(Nc3cccc(Br)c3)c2c1`, the Potency was 3.66 µM (active).
